These results are taken from PubChem BioAssay.

Assay [1] addresses Pantothenate synthetase (Mycobacterium tuberculosis (strain ATCC 25618 / H37Rv)) (UniProt P9WIL5). As to the kind of experiment: Coupled enzyme confirmation of inhibitors against recombinant Mtb PanC (AID 375; call rule not given here;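 further: 0% = full reaction with vehicle and 100% = no enzyme background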). The following applies: coupled enzyme assay; at 10 µM, stronger effect = higher value.
The nature of assay [2]: Her2 expression decrease, cell viability multiplex – SKBR3 breast tumor cells, AlphaScreen, ATP viability, primary screen (AID 461;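 active means Her2 level under about 52% in both replicate screens, with viability over 70% of control, limit read from the data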;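 on Her2 level: lower value means less Her2 protein in the cells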;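 on viability: percent of carrier control wells set as 100% viability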). The note with it: SKBR3 Her2 protein level, 18-24 h, measured here: SKBR3 viability, ATP luminescence, at 10 µM. In general terms: Alpha assays give light when donor and acceptor beads are brought close together.
For assay [3], the target named is Receptor tyrosine-protein kinase erbB-2 (Homo sapiens) (UniProt P04626). The assay is described as above. The note with it: 18-24 h, at 10 µM, stronger effect = lower value.
A short description of assay [4]: reduced viability of SK-BR-3 breast cancer cells – cell-based, 24 h, human, pilot screen (AID 572;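 active means viability at or below 10% of carrier control in both of two separate runs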;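 further: compound exposure lasted between 18 and 24 h rather than exactly 24 h; 100% = carrier-treated control wells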). The following applies: SK-BR-3 viability, CellTiter-Glo luminescence, at 10 µM, stronger effect = lower value.
The nature of assay [5]: HUVEC growth inhibition – cell-based, human, primary screen (AID 575;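 active means viability at or below 30% in both replicate assays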;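 further: 100% = median of untreated cell wells with 0.1% DMSO on each plate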). The following applies: HUVEC proliferation, CellTiter-Glo luminescence, 72 h; at 10 µM; stronger effect = lower value. For orientation: Cellular ATP, detected with luciferase, serves as a proxy for viable cell number.
Assay [6] in a line: H69AR cell proliferation blockers – human, duplicate replicates, primary screen (AID 580;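 active means viability at or under a set limit in both replicates, limit being median viability minus 3 SD, cut at about 48% in these data, passing the limit was not always enough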;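 further: 100% = mean luminescence of untreated wells and 0% = no signal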). The following applies: H69AR lung tumor cells viability, ATP luminescence, 72 h; at 10 µM; stronger effect = lower value.
Assay [7] is described as follows: MRP1 drug-resistance reversers in H69AR cells – cell-based, doxorubicin co-treatment, pilot screen (AID 601;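 active means viability loss from added drug above about 55%, and viability with drug at most 40%, in both replicates, limit read from the data, passing the limit was not always enough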). The following applies: CellTiter-Glo, 72 h, at 10 µM; for differential viability (reversal): stronger effect = higher value.
The nature of assay [8]: yeast transport mutant growth inhibition pilot in 384-well plates, post-Golgi transport modulator project (AID 636; in the data active means inhibition above about 31%). The note with it: absorbance 615 nm, about 18 h, stronger effect = higher value.
Assay [9] can be described thus: growth suppression of yeast trafficking mutant, preliminary HTS, modulators of trafficking downstream of Golgi apparatus project, 1536-format plate, OD 615 nm (AID 637; in the data active means inhibition above about 30%). The following applies: yeast transport mutant growth, absorbance 615 nm, 18 h; stronger effect = higher value.
The nature of assay [10]: S. cerevisiae growth inhibition in permissive medium (OD615), pilot counter-assay for S. cerevisiae lifespan shortening project, permissive growth control (AID 705;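 active means growth inhibition above 25% in both replicates, a cutoff set 3 SD above the mean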). The following applies: OD615, 24 h, at 10 µM, stronger effect = higher value.
Assay [11] in a line: S. cerevisiae growth inhibition in restrictive medium, OD615, pilot screen, restrictive growth control, yeast lifespan reduction project (AID 706;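 active means growth inhibition above a set limit, 3 SD over mean compound inhibition, in both replicates, cut at about 43% in these data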;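 further: modified DeaD lifespan yeast strain shifted to restrictive glucose medium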). The note with it: OD615, 48 h, at 10 µM, stronger effect = higher value.
Assay [12] is described as follows: doxorubicin toxicity protection in MRP-1 cells – H69AR cells, CellTiter-Glo, duplicate, MRP-1 activator project, pilot screen (AID 807;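 active means viability increase at or above a cutoff of the median across tested compounds plus 3 SD, cut at about 8.5% in these data, passing the limit was not always enough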;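 further: compound pretreatment 18-22 h then 72 h combined with doxorubicin; 0% = doxorubicin alone and 100% = vehicle without doxorubicin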). The following applies: H69AR viability with doxorubicin, CellTiter-Glo luminescence; at 10 µM; stronger effect = higher value.
Assay [13] can be described thus: viability of HCT116 without oncogenic beta-catenin – human colon tumor cells, pilot screen (AID 823;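 active means cell viability at or below a set limit in both duplicate runs, the limit being the all-compound median minus 4 SD, cut at about 23% in these data, passing the limit was not always enough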;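 further: 0% = wells killed by 20 µM Hyamine and 100% = untreated DMSO cell wells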). The following applies: HCT116 beta-catenin knockout viability, CellTiter-Glo, 60 h; at 10 µM; stronger effect = lower value.
A short description of assay [14]: viability of PTEN-null HCT116 cells – cell-based, HCT116 clonal line, CellTiter-Glo, pilot screen (AID 824;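 active means viability at or below 27.92% in each of two runs, the all-compound median minus 4 SD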;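 further: 0% = 20 µM Hyamine control and 100% = vehicle cell control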). The following applies: HCT116 PTEN-deleted viability, 60 h, at 10 µM, stronger effect = lower value.
Assay [15] can be described thus: RAM pathway blockade in budding yeast – dse1pr::URA3 reporter, 5-FOA selection, pilot screen (AID 869;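 active means inhibition over a set limit, the all-compound mean plus 3 SD, in both replicate runs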;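 further: 0% = DMSO wells with no growth and 100% = 10 µM 1-NA-PP1 with full growth; RAM network block rescues cells from 5-FOA so hits raise OD615 growth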). The note with it: S. cerevisiae dse1pr::URA3 5-FOA growth, OD615, 2 d, at 10 µM, stronger effect = higher value.
The nature of assay [16]: RAM signaling pathway blockade in yeast – S. cerevisiae, Pdr1DBD-CYC8 efflux-inhibited sensitized strain, primary screen (AID 1298).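 Further: 0% = DMSO untreated cells without growth and 100% = 10 µM 1-NA-PP1 full growth; higher means more yeast growth rescued from 5-FOA killing.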 The note with it: S. cerevisiae cbk1-as DSE1-URA3 strain, 5-FOA growth OD615, 2 d; at 50 µM; stronger effect = higher value.
[17] abbreviates: H69AR cells + 2 uM doxorubicin, measured here: viability with 2 uM doxorubicin, stronger effect = lower value.
Where [18] appears, read: H69AR cells, compound alone cytotoxicity.

Inconclusive results are not listed. Calls of active or inactive are those of the source.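 How the source made its calls, unless noted: active means RAM network inhibition above 8.4% in each of two replicates, 3 SD over the compound average; inconclusive means above 8.4% inhibition in only one replicate; inactive means 8.4% inhibition or less in each replicate.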

Receptor tyrosine-protein kinase erbB-2 (Homo sapiens), sequence (P04626 whole entry, looked up): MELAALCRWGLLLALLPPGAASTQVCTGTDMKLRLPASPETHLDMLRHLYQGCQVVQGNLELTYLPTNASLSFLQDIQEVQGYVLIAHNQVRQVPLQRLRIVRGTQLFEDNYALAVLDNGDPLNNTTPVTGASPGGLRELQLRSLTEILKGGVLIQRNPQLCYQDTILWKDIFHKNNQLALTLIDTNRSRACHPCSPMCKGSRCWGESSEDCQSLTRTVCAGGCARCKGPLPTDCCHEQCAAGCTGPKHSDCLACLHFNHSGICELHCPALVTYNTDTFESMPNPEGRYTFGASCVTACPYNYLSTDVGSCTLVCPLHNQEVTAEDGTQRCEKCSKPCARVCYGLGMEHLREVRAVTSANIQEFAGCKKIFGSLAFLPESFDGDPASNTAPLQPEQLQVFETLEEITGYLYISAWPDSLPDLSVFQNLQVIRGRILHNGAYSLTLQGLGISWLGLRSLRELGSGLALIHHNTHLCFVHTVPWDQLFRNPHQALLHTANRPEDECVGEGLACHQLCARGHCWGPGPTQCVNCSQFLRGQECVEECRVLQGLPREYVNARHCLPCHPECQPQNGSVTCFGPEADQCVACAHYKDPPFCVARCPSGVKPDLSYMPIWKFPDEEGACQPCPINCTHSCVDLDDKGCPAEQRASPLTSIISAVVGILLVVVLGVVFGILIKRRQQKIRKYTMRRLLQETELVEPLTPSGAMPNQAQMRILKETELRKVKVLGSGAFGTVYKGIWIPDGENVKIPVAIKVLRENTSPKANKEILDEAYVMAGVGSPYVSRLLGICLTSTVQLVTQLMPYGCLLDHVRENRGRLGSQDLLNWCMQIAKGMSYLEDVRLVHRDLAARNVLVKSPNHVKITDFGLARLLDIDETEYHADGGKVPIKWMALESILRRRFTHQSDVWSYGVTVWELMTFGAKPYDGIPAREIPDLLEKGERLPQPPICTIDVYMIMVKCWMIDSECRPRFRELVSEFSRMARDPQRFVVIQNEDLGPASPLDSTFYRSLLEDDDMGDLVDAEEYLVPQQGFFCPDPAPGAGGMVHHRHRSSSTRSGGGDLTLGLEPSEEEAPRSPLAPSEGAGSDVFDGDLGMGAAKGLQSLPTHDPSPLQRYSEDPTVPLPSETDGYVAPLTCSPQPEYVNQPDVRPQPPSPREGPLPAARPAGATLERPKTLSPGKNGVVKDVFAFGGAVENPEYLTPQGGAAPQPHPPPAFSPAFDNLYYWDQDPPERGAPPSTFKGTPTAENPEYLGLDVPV
Pantothenate synthetase (Mycobacterium tuberculosis (strain ATCC 25618 / H37Rv)), sequence (P9WIL5 whole entry, looked up): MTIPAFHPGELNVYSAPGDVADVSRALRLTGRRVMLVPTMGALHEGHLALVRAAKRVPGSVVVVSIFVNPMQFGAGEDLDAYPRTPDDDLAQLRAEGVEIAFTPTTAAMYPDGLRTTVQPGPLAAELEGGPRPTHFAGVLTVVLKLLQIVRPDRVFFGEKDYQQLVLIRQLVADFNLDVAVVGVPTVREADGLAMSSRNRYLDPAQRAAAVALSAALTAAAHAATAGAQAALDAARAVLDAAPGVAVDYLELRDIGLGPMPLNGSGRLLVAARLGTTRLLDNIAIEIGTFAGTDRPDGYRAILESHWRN

The term inhibition denotes the drop in the measured response relative to a control, in per cent. One may read the viability as a read-out of living cells in per cent, often relative to untreated cells. For `CN1C(=O)C(Cc2cccc3ccccc23)C(=O)N(C)C1=O`, the inhibition in assay [1] is 6% (inactive); in [8] it was -5.81% (inactive); in assay [9] it was 0.98% (inactive); in [15] it was 0.305% (inactive). The viability in assay [2] is 73.5%; in assay [4], 73.5% (inactive); in assay [5] it was 95.4% (inactive); in [6] it was 85.2% (inactive); in assay [7] (setting [17]), 92.4%; in assay [7] (setting [18]), 85.2%. Moreover, the values for the viability in assay [13] and in [14] were 92.5% (inactive) and 89.7% (inactive), respectively. Moreover, the Her2 level in assay [3] was 94% (inactive). Moreover, the differential viability (reversal) in [7] (H69AR cells + 2 uM doxorubicin) is -7.14% (inactive). Further, the values for the growth inhibition in assay [10] and in assay [11] were -20.9% (inactive) and -4.64% (inactive), respectively. The viability increase in assay [12] is -2.39% (inactive). The RAM network inhibition in assay [16] was 1.47% (inactive).
In the case of `Cc1nc2ccccc2c(=O)n1-c1ccc(F)cc1`, the inhibition in assay [1] was 0% (inactive); in assay [8], -5.32% (inactive); in assay [9] it was 1.5% (inactive); in [15], 1.44% (inactive). Moreover, the viability is 104% in assay [2]; 104% (inactive) in assay [4]; 93.6% (inactive) in assay [5]; 96.1% (inactive) in assay [6]; 84.6% in assay [7] (setting [17]); 96.1% in [7] (setting [18]). In addition, the values for the viability in assay [13] and in assay [14] were 97.7% (inactive) and 100% (inactive), respectively. In addition, the Her2 level in assay [3] was 90% (inactive). In addition, the differential viability (reversal) in assay [7] (H69AR cells + 2 uM doxorubicin) was 11.5% (inactive). For the same compound, the growth inhibition in assay [10] is -2.1% (inactive); in [11], 4.13% (inactive). The viability increase in assay [12] was -0.87% (inactive). In addition, the RAM network inhibition in [16] was 1.29% (inactive).
As for `Cc1cc(OC(=O)c2ccco2)c2c3c(c(=O)oc2c1)CCC3`, the growth inhibition in [10] is 2.81% (inactive); in assay [11] it was -1.05% (inactive). For the same compound, in [12], the viability increase was -1.26% (inactive). Also, the figures for the viability in [13] and in [14] were 94.3% (inactive) and 85.2% (inactive), respectively. The RAM network inhibition in assay [16] is 4.5% (inactive).
Regarding `Cc1cccc(-n2c(-c3ccco3)nc3ccccc3c2=O)n1`, the inhibition in assay [1] was 0% (inactive); in assay [8], -0.54% (inactive); in [9], 49.3% (active); in assay [15], 0.505% (inactive). Moreover, the viability in assay [2] was 105%; in [4] it was 105% (inactive); in [5], 111% (inactive); in assay [6] it was 87.9% (inactive); in assay [7] (setting [17]), 90%; in assay [7] (setting [18]) it was 87.9%. Besides, the viability is 108% (inactive) in [13] and 99.7% (inactive) in assay [14]. Besides, in assay [3], the Her2 level was 98.5% (inactive). The differential viability (reversal) in assay [7] (H69AR cells + 2 uM doxorubicin) was -2.13% (inactive). In addition, the results for the growth inhibition in assay [10] and in assay [11] were -16.8% (inactive) and -15.7% (inactive), respectively. For the same compound, the viability increase in [12] was 0.12% (inactive). For the same compound, the RAM network inhibition in assay [16] is 0.8% (inactive).
As to `COc1ccc(OC)c(N2C(=O)NC(=O)C(CCc3ccncc3)(CCc3ccncc3)C2=O)c1`, the inhibition was 0% (inactive) in [1], 0.79% (inactive) in assay [8], 11.3% (inactive) in assay [9] and 2.2% (inactive) in assay [15]. For the same compound, the viability was 105% in assay [2]; 105% (inactive) in assay [4]; 91% (inactive) in [5]; 82.8% (inactive) in assay [6]; 91.7% in assay [7] (setting [17]); 82.8% in assay [7] (setting [18]). Besides, the viability is 94.8% (inactive) in assay [13] and 94.2% (inactive) in assay [14]. Besides, in assay [3], the Her2 level was 112% (inactive). Also, the differential viability (reversal) in assay [7] (H69AR cells + 2 uM doxorubicin) was -8.92% (inactive). Also, the figures for the growth inhibition in assay [10] and in [11] were -15.9% (inactive) and -9.8% (inactive), respectively. The viability increase in [12] was -1.85% (inactive). Moreover, the RAM network inhibition in assay [16] was 0.12% (inactive).
On to `CP(C)(=O)CCC(=O)O`, for which the inhibition in [1] is 0% (inactive); in assay [8], -4.94% (inactive); in assay [9], 3.44% (inactive); in assay [15], 0.42% (inactive). Besides, the viability in assay [2] was 101%; in assay [4], 101% (inactive); in assay [5], 81.4% (inactive); in assay [6], 100% (inactive); in assay [7] (setting [17]) it was 82.1%; in assay [7] (setting [18]) it was 100%. The values for the viability in [13] and in [14] were 101% (inactive) and 98.1% (inactive), respectively. Also, the Her2 level in [3] was 105% (inactive). In [7] (H69AR cells + 2 uM doxorubicin), the differential viability (reversal) was 18.2% (inactive). Besides, the growth inhibition in assay [10] is -18% (inactive); in assay [11], -19.2% (inactive). In [12], the viability increase is 0.16% (inactive). Further, the RAM network inhibition in [16] is 2.22% (inactive).
With `Cc1cccnc1-n1c(-c2ccco2)nc2ccccc2c1=O`, the growth inhibition was -5.46% (inactive) in assay [10] and -8.26% (inactive) in assay [11]. Besides, the viability increase in assay [12] was -0.56% (inactive). Besides, the viability in assay [13] was 100% (inactive); in assay [14] it was 101% (inactive). Further, the inhibition in [15] is 0.59% (inactive). For the same compound, the RAM network inhibition in [16] was -0.22% (inactive).
Regarding `COc1ccc(C2C(C(=O)N3CCC4(CC3)OCCO4)c3cc(OC)c(OC)cc3C(=O)N2C)cc1` (stereo not drawn), the growth inhibition was -15.2% (inactive) in assay [10] and -29% (inactive) in [11]. Further, the viability increase in assay [12] is -2.58% (inactive). The viability is 98% (inactive) in assay [13] and 99.4% (inactive) in [14]. In [15], the inhibition is 1.61% (inactive). In addition, the RAM network inhibition in assay [16] was 0.93% (inactive).
Turning to `CC12CNCC(C)(CNC1)C2O` (stereo not drawn), the growth inhibition in assay [10] is 7.96% (inactive); in [11], -2.77% (inactive). The viability increase in assay [12] was -0.15% (inactive). Further, the figures for the viability in assay [13] and in [14] were 97.5% (inactive) and 99.8% (inactive), respectively. In assay [15], the inhibition is 1.12% (inactive). Besides, the RAM network inhibition in assay [16] was 2.1% (inactive).
Turning to `C=Cn1ccnc1P(=S)(c1cc(N(CC)CC)ns1)c1nccn1C=C`, the growth inhibition in assay [10] was -0.585% (inactive); in [11], 21.8% (inactive). Further, in assay [12], the viability increase is -0.61% (inactive). Moreover, the viability in assay [13] was 92.1% (inactive); in assay [14] it was 90.5% (inactive). The inhibition in assay [15] was 1.49% (inactive). Further, in assay [16], the RAM network inhibition was 2.27% (inactive).
As for `O=C1OCCN1P(=O)(c1ccccc1)c1ccccc1`, the growth inhibition in [10] is -6.19% (inactive); in assay [11], 2.02% (inactive). Moreover, the viability increase in assay [12] is -0.69% (inactive). Besides, the viability in [13] is 98.4% (inactive); in [14] it was 98% (inactive). Moreover, in assay [15], the inhibition is 0.445% (inactive). For the same compound, the RAM network inhibition in [16] is -1.04% (inactive).
Take `CC12CN3CC(C)(CN(C1)P3(=O)Oc1ccccc1)C2=O` (stereo not drawn): the growth inhibition in [10] is -3.04% (inactive); in assay [11] it was -8.29% (inactive). Moreover, in [12], the viability increase was -0.06% (inactive). Also, the results for the viability in assay [13] and in [14] were 101% (inactive) and 97.9% (inactive), respectively. Also, the inhibition in [15] was 2.22% (inactive). The RAM network inhibition in assay [16] is 3.62% (inactive).
